# Reference: PubChem BioAssay (Tox21)
# “And” between values parts separate entries of the source, which are not always exact repeats. Equal values may be shown once. Results filed as inconclusive are left out. Some structures have more than one record in an assay (separate samples or runs), and their calls can disagree. The source made the active and inactive calls. Calls follow the shape of the dose curve; as a rule, active = well fitted cell-killing curve with a large enough effect in the repeat runs; inconclusive = weak or mixed curves, or effect the other way; inactive = no such curve, though single readings can be large or run the other way.
# Test: qHTS assay to identify small molecule antagonists of the vitamin D receptor (VDR) signaling pathway - cell viability counter screen (AID 743225); also: nearly all actives have a fitted effect of over 50% in size
# Conditions: VDR-bla HEK293T viability, CellTiter-Glo luminescence, 16 h; series mostly up to 61 µM; viability change, negative = cytotoxic: at the top concentration
# Text: U.S. Tox21 Program National Center for Advancing Translational Sciences [NCATS] NIH Chemical Genomics Center [NCGC] U.S. Environmental Protection Agency [EPA] National Institutes of Environmental Health Sciences [NIEHS] National Toxicology Program [NTP] U.S. Food and Drug Administration [FDA] Tox21 Assay Overview: The vitamin D receptor (VDR), a member of nuclear hormone receptor superfamily, plays a critical role in calcium homeostasis and bone metabolism. It is also involved in cell differentiation and growth, and thrombogenicity. To identify the compounds that inhibit VDR signaling, the VDR-UAS-bla HEK 293T cell line (Invitrogen, Carlsbad, CA, USA) containing a beta-lactamase reporter gene under the control of an upstream activator sequence (UAS) was used to screen the Tox21 10K compound library. The cytotoxicity of the Tox21 compound library against the VDR-bla cell line was tested in parallel by measuring the cell viability using CellTiter-Glo assay (Promega, Madison, WI) in the same wells.
# Tox21 Assay Protocol Summary: VDR-bla cells were dispensed at 2,000 cells/5 uL of assay medium per well into black wall/clear-bottom 1536-well plates using a Multidrop Combi (Thermo Fisher Scientific, Waltham, MA) dispenser. After the assay plates were incubated at a 37C and 5% CO2 for 4 h, 23 nL of compounds dissolved in DMSO, positive controls or DMSO only was transferred to the assay plate by a Pintool station (Kalypsys, San Diego, CA), followed by addition of 1 uL of 1-alpha, 25-Dihydroxy Vitamin D3 (3 nM, final concentration in the wells) using a Bioraptr Flying Reagent Dispenser (FRD) workstation (Beckman Coulter, Indianapolis, IN). The plates were incubated at 37C and 5% CO2 for 16 h, and then 1 uL of LiveBLAzerTM B/G FRET substrate was added using a Bioraptr FRD. The plates were incubated at room temperature for 2 h and fluorescence intensity was measured by an Envision plate reader (PerkinElmer, Shelton, CT). For cell viability readout that measures cytotoxicity, 3 ul/well of CellTiter-Glo reagent was added into the assay plates using a Bioraptr FRD. After 30 min incubation at room temperature, the luminescence intensity in the plates was measured using a ViewLux plate reader (PerkinElmer).
# % is scaled to controls: 0 for no effect and ±100 for the full control effect; potency is read from the fitted curve at half-maximal effect.
SMILES,"viability change, negative = cytotoxic",Potency
C[C@]12CC[C@@H]3c4ccc(OC(=O)N(CCCl)CCCl)cc4CC[C@H]3[C@@H]1CC[C@@H]2O,3.77% (inactive),–
c1ccc2c(c1)[nH]c1cnccc12,-5.05% (inactive),–
N#C/C=C/C#N,12% [at 78.8 µM] (inactive),–
O=S(=O)(c1ccc(Cl)cc1)c1ccc(Cl)cc1,-6.25% [at 78.8 µM] (inactive),–
CCN(CC)c1c([N+](=O)[O-])cc(C(F)(F)F)c(N)c1[N+](=O)[O-],-10.8% (inactive),–
Nc1ccccc1C(=O)Oc1ccc2ccccc2c1,6.78% (inactive),–
Cc1cc(SCc2sc(-c3ccc(C(F)(F)F)c(F)c3)nc2C)ccc1OCC(=O)O,–,21.9 µM (active)
CC(=O)Nc1ccc2c(c1)Cc1ccccc1-2,10.9% [at 78.8 µM] (inactive),–
COc1cc(N)c(Cl)cc1C(=O)NC1CN2CCC1CC2 (stereo not given),-10.3% (inactive),–
CC(C)CCCCCOC(=O)c1ccccc1C(=O)OCCCCCC(C)C,-11.3% (inactive),–
N#CCCSCCC#N,20.7% (inactive),–
ClC1=C(Cl)C2(Cl)C3C(Cl)C=CC3C1(Cl)C2(Cl)Cl (stereo not given),–,inactive
CCCCCCCCCC[N+](C)(C)CCCCCCCCCC,–,15.5 µM (active)
C[C@]12Cc3nonc3C[C@@H]1CC[C@@H]1[C@@H]2CC[C@@]2(C)[C@H]1CC[C@]2(C)O,-24% (inactive),–
O=[N+]([O-])c1ccc(Oc2ccc(C(F)(F)F)cc2[N+](=O)[O-])cc1,15.4% (inactive),–
Clc1ccc(-c2ccc(Cl)c(Cl)c2Cl)c(Cl)c1Cl,23.5% (inactive),–
CCCCN(CCCC)C(=S)[S-].CCCCN(CCCC)C(=S)[S-].[Zn+2],–,11 µM (active)
O=[N+]([O-])O.O=[N+]([O-])O.[Cd],–,19.5 µM (active)
c1ccc(Nc2ccc3ccccc3c2)cc1,-1.44% (inactive),–
ClC(Cl)=C(Cl)Cl,3.95% (inactive),–

SMILES,"viability change, negative = cytotoxic",Potency
Cc1cc(C)cc(OP(=O)(Oc2cc(C)cc(C)c2)Oc2cc(C)cc(C)c2)c1,-4.73% [at 78.8 µM] (inactive),–
CCCCCCCCCCCCCCCC[N+](C)(C)C,–,21.1 µM (active) and 21.9 µM (active) and 23.9 µM (active)
CC(C)C1CCC(Cc2ccc(Cl)cc2)C1(O)Cn1cncn1 (stereo not given),–,48.5 µM (active)
ClC(Cl)=C(c1ccc(Cl)cc1)c1ccc(Cl)cc1,–,inactive
CN(C)C(=S)S,–,inactive
COc1ccc(/C(=C/C(=O)N2CCOCC2)c2ccc(Cl)cc2)cc1OC,-0.818% (inactive),–
c1ccc2c(c1)OCC(C1=NCCN1)O2 (stereo not given),5.85% (inactive),–
CC[C@H](C)[C@H]1O[C@]2(C=C[C@@H]1C)C[C@@H]1C[C@@H](C/C=C(\C)[C@@H](O[C@H]3C[C@H](OC)[C@@H](O[C@H]4C[C@H](OC)[C@@H](O)[C@H](C)O4)[C@H](C)O3)[C@@H](C)/C=C/C=C3\CO[C@@H]4[C@H](O)C(C)=C[C@@H](C(=O)O1)[C@]34O)O2,–,11.5 µM (active)
CCCCCCCCCCCCCN1CC(C)OC(C)C1 (stereo not given),-7.66% (inactive),–
CCOC(=O)C1(c2ccccc2)CCN(CCC(C#N)(c2ccccc2)c2ccccc2)CC1,-26.8% (inactive),–
Oc1ccc(C(c2ccc(O)cc2)(C(F)(F)F)C(F)(F)F)cc1,–,inactive and 38.9 µM (active)
Nc1ccccc1C(=O)OC/C=C/c1ccccc1,–,49.1 µM (active)
C[C@H]1O[C@@H](O[C@H]2[C@@H](O)C[C@H](O[C@H]3[C@@H](O)C[C@H](O[C@H]4CC[C@@]5(C)[C@H](CC[C@@H]6[C@@H]5CC[C@]5(C)[C@@H](C7=CC(=O)OC7)CC[C@]65O)C4)O[C@@H]3C)O[C@@H]2C)C[C@H](O)[C@@H]1O,–,8.8 nM (active) and 84.9 nM (active)
CC(=O)/C=C/c1ccc2c(c1)OCO2,-5% [at 78.8 µM] (inactive),–
BrC(Br)Br,3.07% (inactive),–
CC(Cc1ccc(C(C)(C)C)cc1)CN1C[C@@H](C)O[C@@H](C)C1 (stereo not given in full),-24.6% (inactive),–
CCCCCCCCCCCCCCCC[n+]1ccccc1,–,24.2 µM (active) [middle of 4 runs]
CCCCCCCCCCCCCC[P+](CCCCCC)(CCCCCC)CCCCCC (tested in a mixture with another compound),–,2.75 µM (active)
C[C@H]1CC[C@@H]2[C@@H](C)[C@H]3[C@H](C[C@H]4[C@@H]5CC=C6CC(O[C@@H]7O[C@H](CO)[C@H](O)[C@H](O[C@@H]8O[C@H](CO)[C@@H](O)[C@H](O)[C@H]8O)[C@H]7O[C@H]7O[C@@H](C)[C@H](O)[C@@H](O)[C@H]7O)CC[C@]6(C)[C@H]5CC[C@]34C)N2C1 (stereo not given in full),-17.3% [at 78.8 µM] (inactive),–
N#CSCSC#N,–,50.1 µM (active) and 34.3 µM (active)
